Measured values as given in PubChem BioAssay.
Active and inactive are the calls of the source.

Legend:
[1] = binders of probe aFSTL3 on microarray, primary screen, stem cell growth factor project, biochemical, small-molecule microarray, fluorescence 635/667 (AID 1064); conditions: higher = more signal;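 also: measures binding of the biotinylated anti-FSTL3 antibody to printed compounds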
[2] = binders from COS7 lysate, DM2A8 probe, primary screen, torsin A project, cell lysate, small-molecule microarray, fluorescence 635/667 (AID 1065); conditions: higher = more signal, COS7 lysate expressing mutant human TOR1A
[3] = binders of probe aFGF2 on microarray, primary screen, stem cell growth factor project, biochemical, small-molecule microarray, fluorescence 635/667 (AID 1067); conditions: higher = more signal;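 also: measures binding of biotinylated aFGF2 protein to printed compounds on slides; z-score merges feature fluorescence and signal-to-noise across triplicate slides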
[4] = binders of probe aFGF10 on microarray, primary screen, stem cell growth factor project, biochemical, small-molecule microarray, fluorescence 635/667 (AID 1071); conditions: higher = more signal;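 also: score merges 667 nm spot intensity and signal to noise from triplicate slides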
[5] = target: Neurogenic locus notch homolog protein 2 (Homo sapiens) (UniProt Q04721); test: Notch2 binders on small-molecule microarrays, primary screen, biochemical, small-molecule microarray, 635 nm fluorescence, stem cell growth factors (AID 1073); conditions: Notch2 binding, higher = more signal
Neurogenic locus notch homolog protein 2 (Homo sapiens), sequence (Q04721 whole entry, looked up, canonical isoform): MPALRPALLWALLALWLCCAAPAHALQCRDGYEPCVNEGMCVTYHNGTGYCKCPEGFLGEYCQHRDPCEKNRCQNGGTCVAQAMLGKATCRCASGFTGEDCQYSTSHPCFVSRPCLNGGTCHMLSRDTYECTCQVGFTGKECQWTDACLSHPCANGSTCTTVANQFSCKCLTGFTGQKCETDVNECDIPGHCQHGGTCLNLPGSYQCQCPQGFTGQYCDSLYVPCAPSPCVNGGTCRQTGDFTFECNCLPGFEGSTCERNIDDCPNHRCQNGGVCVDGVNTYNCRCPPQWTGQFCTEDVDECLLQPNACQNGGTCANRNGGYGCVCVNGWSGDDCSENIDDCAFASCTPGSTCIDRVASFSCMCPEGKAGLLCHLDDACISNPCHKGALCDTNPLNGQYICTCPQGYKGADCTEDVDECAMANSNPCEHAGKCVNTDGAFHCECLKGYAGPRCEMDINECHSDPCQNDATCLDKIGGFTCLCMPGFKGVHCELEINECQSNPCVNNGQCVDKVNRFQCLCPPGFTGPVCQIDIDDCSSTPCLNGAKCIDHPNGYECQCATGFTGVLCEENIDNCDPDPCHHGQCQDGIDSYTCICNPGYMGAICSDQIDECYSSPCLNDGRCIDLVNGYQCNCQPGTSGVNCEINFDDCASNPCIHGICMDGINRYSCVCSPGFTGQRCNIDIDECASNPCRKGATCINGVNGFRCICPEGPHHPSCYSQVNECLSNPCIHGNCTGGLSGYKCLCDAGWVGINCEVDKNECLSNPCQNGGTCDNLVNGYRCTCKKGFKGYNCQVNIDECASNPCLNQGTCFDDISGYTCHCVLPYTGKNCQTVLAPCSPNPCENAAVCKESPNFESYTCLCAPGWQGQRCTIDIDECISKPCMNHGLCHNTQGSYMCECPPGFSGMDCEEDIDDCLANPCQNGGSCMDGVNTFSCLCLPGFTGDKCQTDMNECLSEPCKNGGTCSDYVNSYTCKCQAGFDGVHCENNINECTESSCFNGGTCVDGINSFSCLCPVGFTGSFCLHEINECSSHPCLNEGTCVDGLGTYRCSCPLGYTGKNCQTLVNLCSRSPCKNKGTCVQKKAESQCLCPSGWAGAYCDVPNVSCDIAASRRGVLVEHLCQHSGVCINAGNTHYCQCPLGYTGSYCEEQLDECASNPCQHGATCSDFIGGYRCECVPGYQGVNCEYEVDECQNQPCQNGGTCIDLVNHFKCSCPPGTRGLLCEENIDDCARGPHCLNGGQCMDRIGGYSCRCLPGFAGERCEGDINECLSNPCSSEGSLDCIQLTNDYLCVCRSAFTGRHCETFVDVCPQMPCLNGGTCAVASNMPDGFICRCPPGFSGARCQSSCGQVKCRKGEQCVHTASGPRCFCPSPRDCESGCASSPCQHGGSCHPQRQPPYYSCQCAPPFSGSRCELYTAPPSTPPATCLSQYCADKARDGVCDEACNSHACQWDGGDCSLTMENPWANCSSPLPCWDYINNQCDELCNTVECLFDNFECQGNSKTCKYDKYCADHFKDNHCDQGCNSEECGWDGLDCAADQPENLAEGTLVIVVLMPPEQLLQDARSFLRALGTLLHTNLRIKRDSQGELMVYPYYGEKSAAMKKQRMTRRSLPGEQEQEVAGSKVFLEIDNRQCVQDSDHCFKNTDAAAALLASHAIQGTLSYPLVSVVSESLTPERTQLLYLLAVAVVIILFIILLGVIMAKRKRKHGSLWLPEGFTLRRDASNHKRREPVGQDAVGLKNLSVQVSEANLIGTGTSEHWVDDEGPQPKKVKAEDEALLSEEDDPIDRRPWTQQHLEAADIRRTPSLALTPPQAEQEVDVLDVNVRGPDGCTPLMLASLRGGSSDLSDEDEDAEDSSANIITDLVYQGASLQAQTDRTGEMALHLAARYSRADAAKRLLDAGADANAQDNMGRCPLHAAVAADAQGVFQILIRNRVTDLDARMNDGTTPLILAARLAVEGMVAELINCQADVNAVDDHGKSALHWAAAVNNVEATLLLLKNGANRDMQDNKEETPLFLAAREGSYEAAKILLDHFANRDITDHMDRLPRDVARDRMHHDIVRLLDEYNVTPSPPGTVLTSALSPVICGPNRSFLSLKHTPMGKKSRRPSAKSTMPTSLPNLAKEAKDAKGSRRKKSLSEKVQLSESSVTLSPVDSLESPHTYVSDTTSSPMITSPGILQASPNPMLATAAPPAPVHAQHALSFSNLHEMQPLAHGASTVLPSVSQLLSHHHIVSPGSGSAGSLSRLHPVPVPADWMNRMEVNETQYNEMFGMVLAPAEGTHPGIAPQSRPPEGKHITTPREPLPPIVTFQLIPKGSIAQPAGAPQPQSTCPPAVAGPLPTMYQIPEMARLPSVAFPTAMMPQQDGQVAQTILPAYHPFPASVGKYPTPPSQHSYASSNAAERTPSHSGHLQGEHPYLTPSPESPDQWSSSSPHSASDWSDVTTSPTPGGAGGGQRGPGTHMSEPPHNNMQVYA

[6] = target: Pro-neuregulin-1, membrane-bound isoform (Homo sapiens) (UniProt Q02297); test: NRG1 binders on small-molecule microarrays, primary screen, psychiatric disease protein project, biochemical, small-molecule microarray, fluorescence 635/667 (AID 1075); conditions: NRG1 binding, 635 nm fluorescence, higher = more signal;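 also: score combines 667 nm spot fluorescence with signal to noise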
Pro-neuregulin-1, membrane-bound isoform (Homo sapiens), sequence (Q02297 whole entry, looked up, the tested form may be a part, canonical isoform): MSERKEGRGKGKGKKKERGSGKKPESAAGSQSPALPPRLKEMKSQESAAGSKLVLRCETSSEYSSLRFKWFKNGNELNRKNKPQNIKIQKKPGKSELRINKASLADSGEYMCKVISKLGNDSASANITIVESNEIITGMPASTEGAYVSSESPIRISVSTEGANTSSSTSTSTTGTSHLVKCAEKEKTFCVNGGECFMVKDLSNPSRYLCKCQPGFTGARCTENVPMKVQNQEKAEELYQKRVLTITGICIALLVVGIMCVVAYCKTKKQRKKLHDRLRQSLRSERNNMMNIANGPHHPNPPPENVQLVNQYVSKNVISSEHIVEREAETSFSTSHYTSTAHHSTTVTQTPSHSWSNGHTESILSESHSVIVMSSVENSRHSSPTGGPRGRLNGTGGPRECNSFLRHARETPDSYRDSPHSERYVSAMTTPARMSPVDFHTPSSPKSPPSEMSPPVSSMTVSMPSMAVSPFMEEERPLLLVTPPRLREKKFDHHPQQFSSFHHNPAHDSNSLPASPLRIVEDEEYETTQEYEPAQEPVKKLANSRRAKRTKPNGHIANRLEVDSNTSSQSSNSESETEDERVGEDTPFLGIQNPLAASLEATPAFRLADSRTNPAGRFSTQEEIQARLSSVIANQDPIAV

[7] = system: Neuregulin-1 EGF-like domain; test: binders of neuregulin-1 EGF-like domain, primary screen, biochemical, small-molecule microarray, 635 nm fluorescence (AID 1081); conditions: small-molecule microarray binding, higher = more signal;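 also: binding of the protein to compounds printed on small-molecule microarray slides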
[8] = FRG1 promoter luciferase signal modulators, primary screen, FRG1 inhibition for FSHD, cell-based, C2C12 myotubes, firefly/Renilla luciferase, luminescence (AID 1084); conditions: higher = more signal, called active from +8 up or from −8 down
[9] = binders of probe aFST on microarray, primary screen, stem cell growth factor project, biochemical, small-molecule microarray, fluorescence 635/667 (AID 1086); conditions: higher = more signal;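 also: score merges 667 nm fluorescence with signal-to-noise of each printed compound spot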
[10] = binders of probe aHhip on microarray, primary screen, stem cell growth factor project, biochemical, small-molecule microarray, fluorescence 635/667 (AID 1087); conditions: higher = more signal;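 also: score merges spot fluorescence at 667nm with spot signal to noise ratio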
[11] = system: PRMT1 (protein arginine N-methyltransferase 1); test: PRMT1 binders on small-molecule microarrays, primary screen, biochemical, small-molecule microarray, 635 nm fluorescence (AID 1088); conditions: small-molecule microarray binding, higher = more signal;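 also: binding of Prmt1 protein to compounds spotted on small-molecule microarray slides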
[12] = yeast growth modulation, basal conditions, primary screen, YJM789 clinical isolate, OD600, 24 h (AID 1089);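 also: growth of clinical yeast isolate S. cerevisiae YJM 789 seeded 1000 cells per well; test concentration not given here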; conditions: S. cerevisiae YJM789 growth, higher = more signal, called active from +8 up or from −8 down
[13] = fission yeast growth modulation, primary screen, strain 972, OD600, 24 h, no modulator (AID 1090);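 also: basal condition with compound alone and no growth modifier present; test concentration not given here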; conditions: S. pombe 972 growth, higher = more signal, called active from +8 up or from −8 down
[14] = S. cerevisiae growth modulation with rapamycin, primary screen, strain BY4716, OD600, 96 h (AID 1091); conditions: higher = more signal, called active from +8 up or from −8 down; also: test concentration not given here
[15] = target: Torsin-1A-interacting protein 2 (Homo sapiens) (UniProt Q8NFQ8); test: LULL1 binders on small-molecule microarray, primary screen, cell lysate, human LULL1 lysate, 635/667 nm fluorescence (AID 1092); conditions: hLULL1 lysate binding, 635 nm fluorescence, higher = more signal;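 also: probe is lysate of COS7 cells overexpressing human LULL1; score merges per-feature 667 nm fluorescence with signal-to-noise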
Torsin-1A-interacting protein 2 (Homo sapiens), sequence (Q8NFQ8 whole entry, looked up): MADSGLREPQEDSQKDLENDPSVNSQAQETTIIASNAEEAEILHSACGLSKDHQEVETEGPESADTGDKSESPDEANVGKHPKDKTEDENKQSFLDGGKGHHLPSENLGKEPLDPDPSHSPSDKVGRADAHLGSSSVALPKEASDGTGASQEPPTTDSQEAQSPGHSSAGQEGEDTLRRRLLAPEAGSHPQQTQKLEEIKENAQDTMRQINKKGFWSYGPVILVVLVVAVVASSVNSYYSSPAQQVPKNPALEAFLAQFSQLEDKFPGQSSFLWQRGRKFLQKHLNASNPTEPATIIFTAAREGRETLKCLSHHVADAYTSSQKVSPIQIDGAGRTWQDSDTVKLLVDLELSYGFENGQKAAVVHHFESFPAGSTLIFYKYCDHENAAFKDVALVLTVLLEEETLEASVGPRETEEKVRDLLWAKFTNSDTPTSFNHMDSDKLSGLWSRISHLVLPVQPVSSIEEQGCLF

[16] = E. coli growth modulation, two-sided OD650, primary screen, E. coli filamentation project, strain DRC41, 24 h (AID 1093); conditions: OD650, 24 h, higher = more signal, called active from +8 up or from −8 down;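 also: MC1000 strain lacking acrAB efflux and sulA so SOS filamentation is blocked; test concentration not given here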
[17] = small-molecule microarray binders of probe aLefty2, primary screen, biochemical, biotinylated probe, 635/667 nm fluorescence (AID 1094); conditions: higher = more signal;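 also: score merges spot fluorescence near 667 nm with spot signal-to-noise ratio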
[18] = system: Noggin (protein binding on small-molecule microarray); test: Noggin binders on small-molecule microarray, primary screen, biochemical, 635/667 nm fluorescence (AID 1095); conditions: 635 nm fluorescence, higher = more signal;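 also: score merges 667 nm feature fluorescence with signal to noise over triplicate slides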
[19] = target: Neurogenic locus notch homolog protein 3 (Homo sapiens) (UniProt Q9UM47); test: NOTCH3 binders on small-molecule microarray, primary screen, biochemical, 635/667 nm fluorescence (AID 1096); conditions: NOTCH3 binding, 635 nm fluorescence, higher = more signal
[20] = small-molecule microarray binders of probe aEGFR, primary screen, biochemical, biotinylated probe, 635/667 nm fluorescence (AID 1097); conditions: higher = more signal;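 also: probe is a biotinylated anti-EGFR antibody binding compounds printed on slides; score combines fluorescence near 667 nm and signal to noise of each spot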

Structure (SMILES)	composite z-score [1]	composite z-score [2]	composite z-score [3]	composite z-score [4]	composite z-score [5]	composite z-score [6]	composite z-score [7]	z-score [8]	composite z-score [9]	composite z-score [10]	composite z-score [11]	z-score [12]	z-score [13]	z-score [14]	composite z-score [15]	z-score [16]	composite z-score [17]	composite z-score [18]	composite z-score [19]	composite z-score [20]
COC(=O)[C@@]1(Cc2ccccc2)[C@H]2c3cc(C(=O)N4CCCC4)n(Cc4ccccc4)c3C[C@H]2CN1C(=O)c1ccccc1	0.425	-0.463	0.113	0.742	1.69	1.6	1.01	-1.15 (inactive)	1.54	-0.135	-0.089	-0.0324 (inactive)	0.58 (inactive)	1.55 (inactive)	3.41	-0.745 (inactive)	0.432	0.0362	1.05	0.416
COc1cc(C(O)C2C=CC3C(=O)N(C)C(=O)C3N2NC(=O)OC(C)(C)C)cc(OC)c1OC (stereo not given)	0.425	-0.27	0.265	0.469	1.38	2.13	1.38	-0.167 (inactive)	0.935	0.122	1.09	0.61 (inactive)	2 (inactive)	1.15 (inactive)	3.16	-1.34 (inactive)	0.604	-0.23	0.697	0.561
O=C1CSC(c2cccc([N+](=O)[O-])c2)N1c1ccccc1 (stereo not given)	0.315	-0.0123	-0.0161	0.508	0.839	0.146	0.979	-0.239 (inactive)	-0.0692	-0.0994	0.0447	-0.0876 (inactive)	0.616 (inactive)	1.09 (inactive)	0.517	0.666 (inactive)	-0.0163	0.36	0.201	0.0093
CN(C)CCCCNC(=O)[C@H]1C[C@H]2C(=O)N[C@@H](CCCC[N+](C)(C)C)C(=O)N2[C@H]1c1cccc(OCCO)c1	-0.235	1.09	-0.116	-0.0012	-0.606	0.417	1.26	2.9 (inactive)	-0.268	-0.0994	1.53	-0.359 (inactive)	0.276 (inactive)	-0.702 (inactive)	2.05	0.305 (inactive)	-0.204	1.35	0.907	-0.0733
CC(C)CNC(=O)[C@@]1(c2ccc([N+](=O)[O-])cc2)CC(=O)N(C(C)C)[C@@H]1c1ccc(CO)cc1	0.722	-0.187	-0.137	-0.138	-0.205	1.95	0.55	-0.696 (inactive)	-0.761	-0.0252	0.808	-0.655 (inactive)	-0.182 (inactive)	-0.812 (inactive)	2.03	0.738 (inactive)	-0.147	-0.641	-0.143	-0.13
CN(C)CCCN1C(=O)[C@@]2(Cc3ccccc31)c1ccccc1C(=O)N(Cc1ccccc1)[C@H]2c1ccc(CO)cc1	-0.0277	0.115	-0.0861	-0.492	-0.639	0.466	-0.226	0.878 (inactive)	1.02	-0.0994	1.12	-0.0782 (inactive)	-1.35 (inactive)	-1.85 (inactive)	-0.42	-1.42 (inactive)	-0.171	0.542	0.204	-0.184
COC(=O)[C@]1(Cc2ccccc2N=[N+]=[N-])N=C(c2ccc(OCCCO)cc2)O[C@@H]1c1ccccc1	1.3	0.517	0.0132	-0.152	-0.0515	0.358	0.929	-0.237 (inactive)	0.182	0.0291	0.867	0.537 (inactive)	-1.28 (inactive)	21.8 (active)	2.21	1.06 (inactive)	0.23	-0.4	-0.361	-0.136
COCCOC(=O)N1C(=O)[C@@]2(c3cc(C#Cc4ccc(OC)cc4)ccc31)[C@H](c1ccc(OCCO)cc1)N1[C@H](c3ccccc3)[C@H](c3ccccc3)OC(=O)[C@H]1[C@@H]2C(N)=O	0.261	1.24	-0.0128	0.646	1.46	1.25	1.26	1.06 (inactive)	0.851	0.0972	1.54	1.37 (inactive)	1.87 (inactive)	5.01 (inactive)	1.64	1.37 (inactive)	0.172	1.45	1.02	0.0593
O=C(CS)NCCCCCNC(=O)[C@@H]1C[C@@H]2C(=O)N3CCC[C@H]3C(=O)N2[C@@H]1c1ccc(O)cc1	0.344	0.282	-0.0333	0.354	-0.677	0.33	1.32	0.0995 (inactive)	-0.0412	0.127	1.09	-0.0524 (inactive)	-0.207 (inactive)	0.0036 (inactive)	2.81	0.0681 (inactive)	-0.0279	-0.0286	0.164	-0.118
CC(C)C[C@@H]1NC(=O)[C@@H]2C[C@H](C(=O)NCCCC[N+](C)(C)C)[C@H](c3cccc(OCCO)c3)N2C1=O	0.157	1.09	-0.0784	-0.0155	-0.884	1.05	1.12	0.14 (inactive)	0.496	0.595	1.31	1.14 (inactive)	0.936 (inactive)	-0.567 (inactive)	0.622	-0.329 (inactive)	-0.0123	1.84	1.04	-0.0069
C=CC[C@@]1(C(=O)NCC(O)CO)N=C(c2ccc(OCCCO)cc2)O[C@@H]1c1ccccc1 (stereo not given in full)	1.49	2.09	0.255	0.44	-0.565	1.64	0.845	-1.09 (inactive)	0.872	0.108	1.4	-0.646 (inactive)	-1.17 (inactive)	-1.12 (inactive)	3.12	0.727 (inactive)	0.344	0.315	0.0815	0.168
N#Cc1ccc(NN2C(C(O)c3ccccc3)C=CC3C(=O)N(c4ccccc4)C(=O)C32)cc1 (stereo not given)	0.0243	-0.0347	0.111	0.379	0.639	1.15	1.09	0.474 (inactive)	0.64	-0.151	-0.827	-0.541 (inactive)	0.836 (inactive)	1.77 (inactive)	3.29	-0.676 (inactive)	0.228	-0.229	0.552	-0.0531
COc1cc(NN2C(C(O)c3ccc(I)cc3)C=CC3C(=O)N(C)C(=O)C32)cc(OC)c1OC (stereo not given)	0.495	-0.363	-0.0207	0.0488	1.52	1.96	1.14	0.777 (inactive)	-0.0647	-0.0237	0.0146	0.896 (inactive)	0.605 (inactive)	0.0514 (inactive)	2.75	0.202 (inactive)	0.0283	-0.131	-0.325	0.113
COc1cccc(C[C@H]2C[C@@H](CO[Si](C(C)C)(C(C)C)C(C)C)N3C(=O)[C@]4(C(C)=O)O[C@]23[C@H]2C(=O)N(C)C(=O)[C@H]24)c1	-0.46	0.395	-0.021	0.407	0.797	0.143	0.996	0.165 (inactive)	0.421	-0.0618	1.49	0.481 (inactive)	1.38 (inactive)	1.25 (inactive)	0.622	-1.11 (inactive)	-0.0942	1	1.13	-0.0175
COc1cc2c(cc1OC)CN(C(=O)[C@@H]1[C@H]3C(=O)O[C@H](c4ccccc4)[C@H](c4ccccc4)N3[C@H](c3ccc(O)cc3)[C@@]13C(=O)Nc1ccc(C#CCNC(N)=O)cc13)CC2	-0.133	-0.121	-0.0616	0.411	0.578	0.559	0.544	0.238 (inactive)	0.75	-0.0994	0.666	1.1 (inactive)	1.27 (inactive)	1.48 (inactive)	1.22	0.364 (inactive)	0.0835	1.03	0.802	-0.0455
COCCCNC(=O)[C@@]1(Cc2ccccc2)COC(c2ccc(OCCCO)cc2)=N1	0.0674	-0.321	-0.0745	0.821	0.694	1.77	0.99	-1.02 (inactive)	0.696	-0.135	1.49	-1.29 (inactive)	-1.98 (inactive)	-1.27 (inactive)	3.55	1.47 (inactive)	0.0634	-0.233	0.117	-0.0828
COCC(=C=CC[C@@H](O)c1ccccc1OCCO)C[C@@H](O)COCc1ccccc1	0.181	1.12	-0.0267	1.06	-0.258	1.68	1.01	-1.11 (inactive)	0.463	0.891	1.23	-0.893 (inactive)	-1.68 (inactive)	-1.26 (inactive)	2.62	1.73 (inactive)	0.437	1.01	-0.0082	0.0017
O=C(O)[C@@]1(Cc2ccccc2)COC(c2ccc(OCCCO)cc2)=N1	0.805	-0.24	-0.0886	-0.24	-0.287	1.19	1.2	0.809 (inactive)	0.519	-0.0994	-0.269	0.661 (inactive)	1.01 (inactive)	1.3 (inactive)	2.64	0.598 (inactive)	-0.0915	-0.66	-0.776	-0.229
C=C[C@@H](O)[C@H]1CC(c2ccccc2)=NO1	-0.0317	-0.1	-0.0692	-0.105	-0.138	-0.37	-0.262	1.6 (inactive)	0.266	0.172	-0.425	-0.347 (inactive)	-0.954 (inactive)	-0.657 (inactive)	-0.141	1.13 (inactive)	-0.0339	-0.174	-0.872	-0.0844
